# Laboratory results from the supplement of paper PMC8728848.
# The sample as a whole holds a higher share of the strongest signals than the screen did.
# B1: FGF1 (Homo sapiens), P05230 (protein)
# chain: MAEGEITTFTALTEKFNLPPGNYKKPKLLYSNGGHFLRILPDGTVDGTRDRSDQHIQLQLSAESVGEVYIKSTETGQYLAMTDGLLYGSQTPNEECLFLERLEENHYNTYISKHAEKNWFVGLKKNGSCKRGPRTHYGQAILFLPLPASSED
# How the values were obtained:
# Experiment in all cases: glycan array binding signal (z-score within array); higher = stronger binding
# Settings in all cases: glycan notation: IUPAC condensed, linker removed
# [1] = biological target: GlcNAc(b1-2)[GlcNAc(b1-6)]Man(a1-6)[GlcNAc(b1-4)][GlcNAc(b1-2)Man(a1-3)]Man(b1-4)GlcNAc(b1-4)GlcNAc
# In short: (§1)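 Arrays were curated from the Consortium for Functional Glycomics database, 3228 in total, and kept only where the protein sequence was available. Binding is expressed as a within-array Z-score. This score was averaged across arrays of the same protein sequence at different concentrations or buffers and across linkers, and negative values can be read as non-binding.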
# GlcNAc(b1-3)Fuc = biological target: GlcNAc(b1-3)Fuc
# In short: as §1
# GlcNAc(b1-3)Gal = biological target: GlcNAc(b1-3)Gal
# In short: as §1
# [2] = biological target: GlcNAc(b1-3)Gal(b1-4)GlcNAc(b1-3)Gal(b1-4)GlcNAc(b1-2)Man(a1-3)[GlcNAc(b1-3)Gal(b1-4)GlcNAc(b1-3)Gal(b1-4)GlcNAc(b1-2)Man(a1-6)]Man(b1-4)GlcNAc(b1-4)[Fuc(a1-6)]GlcNAc
# In short: as §1
# [3] = biological target: GlcNAc(b1-3)Gal(b1-4)GlcNAc(b1-3)Gal(b1-4)GlcNAc(b1-3)Gal(b1-4)GlcNAc(b1-2)Man(a1-3)[GlcNAc(b1-3)Gal(b1-4)GlcNAc(b1-3)Gal(b1-4)GlcNAc(b1-3)Gal(b1-4)GlcNAc(b1-2)Man(a1-6)]Man(b1-4)GlcNAc(b1-4)[Fuc(a1-6)]GlcNAc
# In short: as §1
# Kdn(a2-3)Gal(b1-4)Glc = biological target: Kdn(a2-3)Gal(b1-4)Glc
# In short: as §1
# [4] = biological target: Man(a1-2)Man(a1-3)[Man(a1-2)Man(a1-6)]Man
# In short: as §1
# [5] = biological target: Neu5Ac(a2-3)Gal(b1-3)GlcNAc(b1-2)Man(a1-3)[Neu5Ac(a2-3)Gal(b1-3)GlcNAc(b1-2)Man(a1-6)]Man(b1-4)GlcNAc(b1-4)GlcNAc
# In short: as §1
# [6] = biological target: Neu5Ac(a2-3)Gal(b1-3)GlcNAc(b1-3)Gal(b1-3)GlcNAc
# In short: as §1
# [7] = biological target: Neu5Ac(a2-3)Gal(b1-3)GlcNAc(b1-3)GalNAc
# In short: as §1
# [8] = biological target: Neu5Ac(a2-3)Gal(b1-4)GlcNAc(b1-2)Man
# In short: as §1
# [9] = biological target: Neu5Ac(a2-3)Gal(b1-4)GlcNAc(b1-3)Gal(b1-3)GlcNAc
# In short: as §1
# [10] = biological target: Neu5Ac(a2-3)Gal(b1-4)[Fuc(a1-3)]GlcNAc(b1-6)[Gal(b1-3)]GalNAc
# In short: as §1
# [11] = biological target: Neu5Ac(a2-3)Gal(b1-4)[Fuc(a1-3)]GlcNAc(b1-6)[Neu5Ac(a2-3)Gal(b1-3)]GalNAc
# In short: as §1
# [12] = biological target: Neu5Ac(a2-3)[GalNAc(b1-4)]Gal(b1-4)GlcNAc(b1-3)GalNAc
# In short: as §1
# Neu5Ac(a2-6)Gal(b1-4)Glc = biological target: Neu5Ac(a2-6)Gal(b1-4)Glc
# In short: as §1
# [13] = biological target: Neu5Ac(a2-6)Gal(b1-4)GlcNAc(b1-6)GalNAc
# In short: as §1
# [14] = biological target: Neu5Ac9Ac(a2-3)Gal(b1-3)GlcNAc
# In short: as §1
# [15] = biological target: Neu5Ac9Ac(a2-3)Gal(b1-4)GlcNAc
# In short: as §1
# [16] = biological target: Neu5Gc(a2-8)Neu5Gc(a2-6)Gal(b1-4)GlcNAc
# In short: as §1
binder,measurement,setting,value
B1,glycan array binding signal (z-score),[1],-0.832
same,glycan array binding signal (z-score),GlcNAc(b1-3)Fuc,0.25
same,glycan array binding signal (z-score),GlcNAc(b1-3)Gal,-0.782
same,glycan array binding signal (z-score),[2],-0.417
same,glycan array binding signal (z-score),[3],1.12
same,glycan array binding signal (z-score),Kdn(a2-3)Gal(b1-4)Glc,3.53
same,glycan array binding signal (z-score),[4],-0.916
same,glycan array binding signal (z-score),[5],4.88
same,glycan array binding signal (z-score),[6],-0.881
same,glycan array binding signal (z-score),[7],-0.187
same,glycan array binding signal (z-score),[8],5.56
same,glycan array binding signal (z-score),[9],-0.884
same,glycan array binding signal (z-score),[10],0.146
same,glycan array binding signal (z-score),[11],0.465
same,glycan array binding signal (z-score),[12],-0.27
same,glycan array binding signal (z-score),Neu5Ac(a2-6)Gal(b1-4)Glc,0.536
same,glycan array binding signal (z-score),[13],4.24
same,glycan array binding signal (z-score),[14],1.47
same,glycan array binding signal (z-score),[15],-0.689
same,glycan array binding signal (z-score),[16],-0.059
